High-throughput results from PubChem.
RmlC RmlD mix = mixture blocks RmlC and RmlD coupled enzyme activity; inhibition, % at 5.5 µM; 110,000 compounds, 0.39% hits; RmlC/RmlD coupled enzyme inhibition, 384-well mixture HTS; in the data active = inhibition above about 30%, passing the limit was not always enough; inconclusive = no clear call, values can overlap the other calls
HIV RNase H inh-1 = inhibitors of HIV-1 reverse transcriptase RNase H | RT-RNase H RNA/DNA duplex cleavage, fluorescence | P04585 | inhibition, % at 10 µM | 65,000 compounds, 1.9% hits; in the data active = inhibition above about 50%
HIV RNase H inh-2 = confirmation of HIV-1 reverse transcriptase RNase H inhibitors. shares compounds with HIV RNase H inh-1. Recombinant RT RNase H, fluorescent RNA/DNA duplex cleavage. inhibition, % at 10 µM. 1,000 compounds, 39% hits; in the data active = inhibition above about 48%; inconclusive = no clear call, values can overlap the other calls
The depositor's hits bear a star; i = inactive; u = inconclusive; x = no result given. This excerpt belongs to a sample that is enriched for hits.

SMILES	RmlC RmlD mix	HIV RNase H inh-1	HIV RNase H inh-2
COc1ccc(NC(=O)CSc2nnc(CNc3ccc(F)cc3)o2)c(OC)c1	-3	1	x
CCS(=O)(=O)N1CCN(S(=O)(=O)c2ccc(F)cc2)CC1	3	-8	x
CCC1CCCCN1S(=O)(=O)c1ccc(S(=O)(=O)N2CCN(S(=O)(=O)CC)CC2)cc1 (stereo unspecified)	-88	51*	57*
Cc1ccc(S(=O)(=O)NCC(=O)N(CC(=O)NC2CCCCC2)CC2CCCO2)cc1 (stereo unspecified)	-14	x	x
CCCCOc1ccc(CNC(=S)N/N=C/c2ccc(OC)c(OC)c2)cc1	-12	x	x
c1csc(C(c2nnnn2C2CCCC2)N2CCCC3(CCCCC3)C2)c1 (stereo unspecified)	2	x	x
CCOc1ccc(C2=Nn3c(nnc3-c3ccccc3OC)SC2)cc1	-10	3	x
O=C(N/N=C/c1ccccc1)c1sccc1OCc1ccc(F)cc1	6	x	x
COc1ccccc1/C=C/C(=O)c1c2c(c(C)[nH]c1=O)CCCC2	13	x	x
N#CC1=C2SCN(c3ccccc3)CN2C(=O)CC1c1ccccc1Cl (stereo unspecified)	6	67*	26
CCN(CC(=O)Nc1ccc([N+](=O)[O-])cc1OC)c1ccccc1	-1	x	x
Cc1cc2oc3c(c(=O)c2cc1C)C(c1cccc(Br)c1)N(Cc1ccco1)C3=O (stereo unspecified)	8	5	x
CN(C(=O)OC(C)(C)C)c1ccc(-c2nc3ccccc3s2)cc1	-56	x	x
O=C(NC1CC1)C1CCN(c2ncnc3c2sc2cccc(F)c23)CC1	11	x	x
Cc1sc2nc(C(C)Nc3ccccc3N3CCOCC3)[nH]c(=O)c2c1C (stereo unspecified)	-15	65*	78*
Cc1ccc(NC(=O)CSc2nnc(-c3ccco3)c(-c3ccco3)n2)cc1	-6	97*	28
CC(C)CNC(=O)c1coc(=O)c(Br)c1	4	x	x
COc1nc(Oc2ccc(C(=O)O)cc2)nc(Oc2ccc(C(=O)O)cc2)n1	-6	x	x
COc1ccc(-c2cn3cccnc3n2)cc1NC(=O)c1ccc(Br)o1	22	-27	x
O=C(Oc1ccc(-c2cnc3ccccc3n2)cc1)c1ccco1	-15	73*	u
CCCn1c2c(c(O)c(C(=O)Nc3nc(C)cs3)c1=O)CCCC2	12	-1	x
Cc1nc(N2CCN(c3ccccc3)CC2)[nH]c(=O)c1Cc1cccc2ccccc12	x	63*	-8
O=C(NCC1CC1)C1(C(F)(F)F)C/C(=C\Cc2ccccc2)CCCO1 (stereo unspecified)	3	x	x
Cc1cc2oc(C(=O)N(Cc3ccccc3)C3CCS(=O)(=O)C3)cc(=O)c2cc1Cl (stereo unspecified)	-6	x	x
O=C(O)c1cc(S(=O)(=O)Nc2ccc3oc(=O)sc3c2)ccc1O	5	82*	64*
SMILES	RmlC RmlD mix	HIV RNase H inh-1	HIV RNase H inh-2
O=C(CCCn1c(SCC(=O)c2ccc(O)c(O)c2)nc2ccccc2c1=O)NCC1CCCO1 (stereo unspecified)	-8	95*	71*
Cc1ccc(C2C(C#N)=C(N)SC(N)=C2C#N)o1	8	80*	u
Cc1ccc(-c2cc(C(=O)NCCCn3ccnc3)c3cc(Br)ccc3n2)o1	-15	78*	22
NC(=O)c1cc(-c2ccccc2)sc1NC(=O)Cc1ccc(S(=O)(=O)N2CCOCC2)s1	-4	58*	67*
COc1cc(-c2nc3cnccn3c2Nc2ccc(C)cc2)ccc1O	0	x	x
C=CC[C@]12C[C@@H](OC)C(=O)C=C1O[C@@H](c1ccc(OC)c(OC)c1)[C@H]2C	-11	x	x
OCCN1CCN(C(=S)c2ccc(Cl)c(Cl)c2)CC1	5	93*	66*
CCN1CCN(C(=O)c2ccc3c(=O)n(CCC4=CCCCC4)c(=O)[nH]c3c2)CC1	-3	-26	x
Cc1cccc(NC(=O)c2sc3nc(-c4ccccc4)cn3c2C)n1	-21	9	x
Cc1ccc(N2C(=O)C(Cl)=C(N3CCN(C)CC3)C2=O)c(C)c1	4	x	x
Cc1ccc(C)c(S(=O)(=O)Nc2ccc3sc(C)nc3c2)c1	-1	x	x
Cc1[nH]c2ccc(-c3nnc(SCC(=O)c4ccc(F)cc4)o3)cc2c1C	9	79*	u
NC(CO)C(=O)NNCc1ccc(O)c(O)c1O (stereo unspecified)	-8	30	32
O=C1c2ccccc2C(O)(c2ncc[nH]2)N1CCc1ccccc1 (stereo unspecified)	0	x	x
COc1ccc(C2CC(=O)N3CN(Cc4ccco4)CSC3=C2C#N)cc1 (stereo unspecified)	-35	20	x
CCOC(=O)c1cnn2c(C(F)(F)F)cc(-c3ccccc3)nc12	-14	-10	x
Cc1cc(C=O)c(C)n1-c1ccc(N2CCCC2)c([N+](=O)[O-])c1	-6	x	x
CCn1nnnc1SCC(=O)c1cc(OC)ccc1OC	-10	5	x
Cc1ccc(C2C(C#N)=C(N)SC(N)=C2C#N)cc1	x	67*	26
Cc1sc(NC(=O)c2ccco2)c(C(c2cccnc2)N2CCCC2)c1C (stereo unspecified)	-11	x	x
Cc1ccc(-n2c(=O)c(C#N)cc3c(=O)n4cccc(C)c4nc32)cc1	i	x	x
O=C(NC1CCCCC1)C1CCCN1S(=O)(=O)c1cccc2nsnc12 (stereo unspecified)	5	-1	x
O=C(Nc1nccs1)C1CCN(S(=O)(=O)c2c(Cl)cccc2Cl)CC1	-13	x	x
Cc1cccc(-c2nsc(SCC(=O)Nc3nccs3)n2)c1	0	82*	74*
CCOc1ccc(-c2nn3c(-c4ccccc4)nnc3s2)cc1	-9	87*	17
SMILES	RmlC RmlD mix	HIV RNase H inh-1	HIV RNase H inh-2
Cc1sc(-n2c(C)cc(/C=N/n3cnnc3)c2C)c(C#N)c1C	1	78*	69*
COc1cc2c(C(=O)N3CCN(c4cccc(Cl)c4)CC3)cn(CC(C)C)c(=O)c2cc1OC	-4	x	x
CCOC(=O)C(C)Sc1nc2c(c(=O)[nH]c(=O)n2C)n1Cc1ccc(Cl)cc1 (stereo unspecified)	-8	71*	24
O=c1[nH]c(SCc2n[nH]c(=S)n2-c2ccccc2)nc2sc3c(c12)CCC3	-5	x	x
O=C(CCSCCC(=O)NCc1ccco1)NCc1ccco1	10	77*	47*
COc1ccc(CNS(=O)(=O)c2cccc(S(=O)(=O)N3CCOCC3)c2)cc1	-12	x	x
CC1CCC(NC(=O)N(CCCl)N=O)CC1 (stereo unspecified)	6	x	x
CC(C)n1c(SCC(=O)Nc2nc3c(s2)CCCC3)nc2c1c(=O)n(C)c(=O)n2C	-5	x	x
Cc1cccc(C(=O)NNC2=C(C(=O)C(F)(F)F)CCC2)c1O	9	x	x
CCCCn1nnnc1SCC(=O)Nc1ccc(N(C)C)cc1	6	x	x
O=C(O)C1CSCN1S(=O)(=O)c1cccc2nsnc12 (stereo unspecified)	4	62*	-3
